Experiment in all cases: DAPPL (digital affinity profiling via proximity ligation, sequencing); 10 mM Tris-HCl pH 7.5, 50 mM NaCl, 1 mM DTT, 4% glycerol, room temperature, 30 min; GST-TFs on glutathione beads, 16-mer random dsDNA library, 0.1% formaldehyde crosslink after washing; high values mean tight binding
Conditions in all cases: protein: recombinant; tags: N-terminal GST; dsDNA, one strand shown

For one assay, the target named is T1, FLI1 (Homo sapiens, UniProt Q01543 1-452).
T1 sequence: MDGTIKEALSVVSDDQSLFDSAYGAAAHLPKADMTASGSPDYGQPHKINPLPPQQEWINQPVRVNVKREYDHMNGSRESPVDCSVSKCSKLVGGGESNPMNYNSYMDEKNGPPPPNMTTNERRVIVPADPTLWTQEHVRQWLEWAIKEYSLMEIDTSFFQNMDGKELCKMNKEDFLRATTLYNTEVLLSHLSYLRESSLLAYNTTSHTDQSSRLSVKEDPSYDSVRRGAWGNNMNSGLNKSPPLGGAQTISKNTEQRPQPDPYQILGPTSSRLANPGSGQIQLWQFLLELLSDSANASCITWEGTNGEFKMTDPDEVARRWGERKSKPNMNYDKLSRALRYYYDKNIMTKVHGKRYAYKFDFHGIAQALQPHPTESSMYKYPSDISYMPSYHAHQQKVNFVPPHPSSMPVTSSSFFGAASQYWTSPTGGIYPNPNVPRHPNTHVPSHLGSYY
The method in brief: (§1)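 Binding signal is given per hexamer as its read frequency for a factor divided by its frequency in the tag-only sample. GST-fused human transcription factors were expressed in yeast, captured on glutathione beads, barcoded with DNA and pooled with that sample, then incubated with 200 nmole of a 16-mer random double-stranded DNA library in Tris/NaCl/DTT/glycerol buffer for 30 min at room temperature. The pools were then washed, crosslinked, proximity-ligated, amplified by PCR and sequenced on an Illumina NextSeq500.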

The target of the next assay is T2, ELK1 (Homo sapiens, UniProt P19419 1-428).
T2 sequence: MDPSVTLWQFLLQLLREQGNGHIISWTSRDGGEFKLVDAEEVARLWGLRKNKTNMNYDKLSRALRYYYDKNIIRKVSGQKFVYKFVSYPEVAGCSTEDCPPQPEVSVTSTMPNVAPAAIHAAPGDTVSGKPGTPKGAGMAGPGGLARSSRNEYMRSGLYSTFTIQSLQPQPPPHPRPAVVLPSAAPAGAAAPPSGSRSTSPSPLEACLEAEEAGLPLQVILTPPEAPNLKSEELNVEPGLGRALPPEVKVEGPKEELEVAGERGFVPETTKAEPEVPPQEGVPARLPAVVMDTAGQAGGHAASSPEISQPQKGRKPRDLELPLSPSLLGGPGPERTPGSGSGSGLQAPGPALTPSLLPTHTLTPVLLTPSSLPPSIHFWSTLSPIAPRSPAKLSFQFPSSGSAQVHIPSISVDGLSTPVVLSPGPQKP
The method in brief: as §1

Another assay addresses T3, GABPA (Homo sapiens, UniProt Q06546 1-454).
T3 sequence: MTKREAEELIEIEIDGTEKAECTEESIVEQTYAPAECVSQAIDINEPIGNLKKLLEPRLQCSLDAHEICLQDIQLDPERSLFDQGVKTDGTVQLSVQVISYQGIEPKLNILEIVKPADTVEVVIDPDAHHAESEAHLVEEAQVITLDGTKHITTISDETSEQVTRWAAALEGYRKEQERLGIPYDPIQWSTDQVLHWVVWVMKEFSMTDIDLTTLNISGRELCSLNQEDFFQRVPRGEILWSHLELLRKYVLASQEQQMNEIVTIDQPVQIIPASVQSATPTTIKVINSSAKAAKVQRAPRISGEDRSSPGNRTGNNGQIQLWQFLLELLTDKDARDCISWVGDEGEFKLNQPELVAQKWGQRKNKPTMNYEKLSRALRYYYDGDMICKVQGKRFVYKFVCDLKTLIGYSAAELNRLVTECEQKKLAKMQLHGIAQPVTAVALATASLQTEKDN
The method in brief: as §1

Another assay concerns the target T4, ERG (Homo sapiens, UniProt P11308 1-479).
T4 sequence: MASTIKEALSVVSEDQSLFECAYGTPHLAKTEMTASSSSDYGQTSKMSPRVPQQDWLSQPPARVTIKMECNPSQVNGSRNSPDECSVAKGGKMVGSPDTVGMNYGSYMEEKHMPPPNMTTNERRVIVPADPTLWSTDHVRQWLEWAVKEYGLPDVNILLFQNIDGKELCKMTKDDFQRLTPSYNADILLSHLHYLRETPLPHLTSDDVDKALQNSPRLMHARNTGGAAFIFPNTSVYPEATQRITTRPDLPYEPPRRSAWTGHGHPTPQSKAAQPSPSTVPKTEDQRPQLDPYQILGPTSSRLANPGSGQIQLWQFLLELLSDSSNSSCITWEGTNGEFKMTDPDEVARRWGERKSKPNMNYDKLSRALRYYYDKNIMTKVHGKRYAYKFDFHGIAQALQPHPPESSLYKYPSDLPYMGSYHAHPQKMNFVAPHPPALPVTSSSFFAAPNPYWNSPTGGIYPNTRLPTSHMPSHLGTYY
The method, boiled down:
as §1

In another assay the target is ELF1 (Homo sapiens, UniProt P32519 1-619). The method in brief:
as §1

The target in the next assay is T5, EHF (Homo sapiens, UniProt Q9NZC4 1-300).
T5 sequence: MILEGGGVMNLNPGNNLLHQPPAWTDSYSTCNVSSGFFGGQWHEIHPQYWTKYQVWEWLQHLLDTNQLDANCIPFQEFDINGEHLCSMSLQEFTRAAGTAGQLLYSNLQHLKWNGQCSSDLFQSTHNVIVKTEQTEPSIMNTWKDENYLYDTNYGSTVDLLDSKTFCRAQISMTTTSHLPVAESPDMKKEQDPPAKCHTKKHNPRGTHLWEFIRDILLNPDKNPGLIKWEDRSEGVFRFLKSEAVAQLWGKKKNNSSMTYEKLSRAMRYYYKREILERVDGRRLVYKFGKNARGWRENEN
The method in brief:
as §1

The target in a further assay is SPI1 (Homo sapiens, UniProt P17947 1-270). The method, boiled down: as §1
Another assay deals with SPIB (Homo sapiens, UniProt Q01892 1-262). The method, boiled down:
as §1

The target of a further assay is T6, ELK3 (Homo sapiens, UniProt P41970 1-407).
T6 sequence: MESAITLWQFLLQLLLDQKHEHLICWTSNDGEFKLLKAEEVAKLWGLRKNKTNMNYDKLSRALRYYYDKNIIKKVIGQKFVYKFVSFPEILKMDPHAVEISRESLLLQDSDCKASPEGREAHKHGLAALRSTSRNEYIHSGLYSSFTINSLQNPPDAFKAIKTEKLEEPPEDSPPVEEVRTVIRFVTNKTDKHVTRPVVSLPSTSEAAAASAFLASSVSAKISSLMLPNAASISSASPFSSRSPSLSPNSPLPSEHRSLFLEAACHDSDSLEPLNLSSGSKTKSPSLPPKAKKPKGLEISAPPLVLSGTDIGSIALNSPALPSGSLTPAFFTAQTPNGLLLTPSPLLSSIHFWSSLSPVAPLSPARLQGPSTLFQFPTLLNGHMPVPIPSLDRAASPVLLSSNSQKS
The method, boiled down:
as §1

Seven sequences from PMC7862700, “An all-to-all approach to the identification of sequence-specific readers for epigenetic DNA modifications on cytosine” can be followed below.

ELF1, sequence (P32519 whole entry): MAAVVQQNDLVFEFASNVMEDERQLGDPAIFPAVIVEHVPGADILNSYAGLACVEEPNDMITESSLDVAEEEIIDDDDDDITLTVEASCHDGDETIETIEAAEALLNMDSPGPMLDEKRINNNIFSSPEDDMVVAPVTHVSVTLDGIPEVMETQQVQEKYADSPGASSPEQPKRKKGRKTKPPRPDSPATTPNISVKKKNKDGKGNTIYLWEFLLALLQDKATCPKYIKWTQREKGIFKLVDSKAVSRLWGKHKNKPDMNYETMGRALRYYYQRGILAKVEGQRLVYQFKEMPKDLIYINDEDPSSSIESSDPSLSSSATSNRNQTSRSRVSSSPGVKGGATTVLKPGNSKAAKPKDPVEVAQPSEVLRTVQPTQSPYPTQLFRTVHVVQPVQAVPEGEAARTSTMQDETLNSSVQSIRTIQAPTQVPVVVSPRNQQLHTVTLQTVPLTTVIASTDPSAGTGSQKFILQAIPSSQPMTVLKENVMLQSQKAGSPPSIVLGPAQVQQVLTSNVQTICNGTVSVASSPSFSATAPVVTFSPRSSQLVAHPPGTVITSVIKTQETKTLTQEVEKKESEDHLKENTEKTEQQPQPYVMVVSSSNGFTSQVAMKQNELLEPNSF
SPIB, sequence (Q01892 whole entry): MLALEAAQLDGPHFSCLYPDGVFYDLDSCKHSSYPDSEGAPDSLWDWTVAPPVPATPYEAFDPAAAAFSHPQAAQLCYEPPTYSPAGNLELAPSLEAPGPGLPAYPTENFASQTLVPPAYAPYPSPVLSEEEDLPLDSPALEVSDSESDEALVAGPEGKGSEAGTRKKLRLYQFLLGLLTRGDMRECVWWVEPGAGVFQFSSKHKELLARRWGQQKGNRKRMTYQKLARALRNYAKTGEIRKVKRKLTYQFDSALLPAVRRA

ATTCGA: the binding signal in the assay with FLI1 is 1.3 fold enrichment (6-mer frequency, TF over GST control); in the assay with ELK1, 1.22 fold enrichment (6-mer frequency, TF over GST control); with GABPA it was 1.37 fold enrichment (6-mer frequency, TF over GST control); in the assay with ERG, 1.33 fold enrichment (6-mer frequency, TF over GST control); with ELF1, 1.41 fold enrichment (6-mer frequency, TF over GST control); in the assay with EHF, 1.29 fold enrichment (6-mer frequency, TF over GST control). Also, the binding signal with SPI1 was 1.32 fold enrichment (6-mer frequency, TF over GST control); with SPIB it was 1.38 fold enrichment (6-mer frequency, TF over GST control); with ELK3 it was 1.25 fold enrichment (6-mer frequency, TF over GST control).

As to ATCTAG, the binding signal with FLI1 was 1.12 fold enrichment (6-mer frequency, TF over GST control); with ELK1, 1.16 fold enrichment (6-mer frequency, TF over GST control); with GABPA it was 1.12 fold enrichment (6-mer frequency, TF over GST control); in the assay with ERG, 1.1 fold enrichment (6-mer frequency, TF over GST control); with ELF1, 1.1 fold enrichment (6-mer frequency, TF over GST control); with EHF, 1.14 fold enrichment (6-mer frequency, TF over GST control). The binding signal was 1.14 fold enrichment (6-mer frequency, TF over GST control) with SPI1; 1.2 fold enrichment (6-mer frequency, TF over GST control) in the assay with SPIB; 1.23 fold enrichment (6-mer frequency, TF over GST control) with ELK3.

On to ATGCGA, for which the binding signal is 1.18 fold enrichment (6-mer frequency, TF over GST control) with FLI1; 1.27 fold enrichment (6-mer frequency, TF over GST control) with ELK1; 1.24 fold enrichment (6-mer frequency, TF over GST control) with GABPA; 1.21 fold enrichment (6-mer frequency, TF over GST control) in the assay with ERG; 1.26 fold enrichment (6-mer frequency, TF over GST control) with ELF1; 1.23 fold enrichment (6-mer frequency, TF over GST control) in the assay with EHF. Also, the binding signal was 1.19 fold enrichment (6-mer frequency, TF over GST control) in the assay with SPI1; 1.12 fold enrichment (6-mer frequency, TF over GST control) with SPIB; 1.14 fold enrichment (6-mer frequency, TF over GST control) in the assay with ELK3.

Turning to CATTCT, the binding signal in the assay with FLI1 is 1.37 fold enrichment (6-mer frequency, TF over GST control); in the assay with ELK1, 1.33 fold enrichment (6-mer frequency, TF over GST control); with GABPA it was 1.25 fold enrichment (6-mer frequency, TF over GST control); with ERG, 1.27 fold enrichment (6-mer frequency, TF over GST control); with ELF1, 1.4 fold enrichment (6-mer frequency, TF over GST control); in the assay with EHF, 1.35 fold enrichment (6-mer frequency, TF over GST control). In addition, the binding signal is 1.26 fold enrichment (6-mer frequency, TF over GST control) in the assay with SPI1; 1.22 fold enrichment (6-mer frequency, TF over GST control) with SPIB; 1.28 fold enrichment (6-mer frequency, TF over GST control) in the assay with ELK3.

Turning to ACATTT, the binding signal with FLI1 is 1.63 fold enrichment (6-mer frequency, TF over GST control); in the assay with ELK1, 1.48 fold enrichment (6-mer frequency, TF over GST control); with GABPA, 1.43 fold enrichment (6-mer frequency, TF over GST control); in the assay with ERG, 1.56 fold enrichment (6-mer frequency, TF over GST control); with ELF1, 1.46 fold enrichment (6-mer frequency, TF over GST control); with EHF it was 1.49 fold enrichment (6-mer frequency, TF over GST control). Also, the binding signal in the assay with SPI1 is 1.41 fold enrichment (6-mer frequency, TF over GST control); in the assay with SPIB, 1.53 fold enrichment (6-mer frequency, TF over GST control); in the assay with ELK3, 1.36 fold enrichment (6-mer frequency, TF over GST control).

In the case of TATAGT, the binding signal in the assay with FLI1 is 1.12 fold enrichment (6-mer frequency, TF over GST control); with ELK1, 1.1 fold enrichment (6-mer frequency, TF over GST control); with GABPA, 1.11 fold enrichment (6-mer frequency, TF over GST control); with ERG, 1.05 fold enrichment (6-mer frequency, TF over GST control); with ELF1 it was 1.07 fold enrichment (6-mer frequency, TF over GST control); with EHF, 1.12 fold enrichment (6-mer frequency, TF over GST control). In addition, the binding signal is 1.06 fold enrichment (6-mer frequency, TF over GST control) with SPI1; 1.04 fold enrichment (6-mer frequency, TF over GST control) with SPIB; 1.03 fold enrichment (6-mer frequency, TF over GST control) in the assay with ELK3.

With ATAATC, the binding signal was 1.17 fold enrichment (6-mer frequency, TF over GST control) in the assay with FLI1; 1.16 fold enrichment (6-mer frequency, TF over GST control) with ELK1; 1.14 fold enrichment (6-mer frequency, TF over GST control) with GABPA; 1.13 fold enrichment (6-mer frequency, TF over GST control) with ERG; 1.07 fold enrichment (6-mer frequency, TF over GST control) with ELF1; 1.14 fold enrichment (6-mer frequency, TF over GST control) with EHF. Also, the binding signal with SPI1 is 1.1 fold enrichment (6-mer frequency, TF over GST control); in the assay with SPIB it was 1.08 fold enrichment (6-mer frequency, TF over GST control); in the assay with ELK3 it was 1.17 fold enrichment (6-mer frequency, TF over GST control).
